Our source for the cell viability values is the supplement of paper PMC12808144.

The first assay has as its system Mel-DCC-11-R. Put plainly: cell viability relative to DMSO control (fraction of DMSO control); higher = less cytotoxic, active = 0.8 or less. The settings on record: 1 µM; 120 h; vemurafenib co-treatment 0 µM. Here is the method: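 Same 315-drug TargetMol library at 1 µM in duplicate, 120 h, ATPlite luminescence normalised to DMSO controls, on the vemurafenib-resistant subline Mel-DCC-11-R cultured alone or with 8 µM vemurafenib co-treatment (Mel-DCC-11-R + V).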
With `O=[As]O[As]=O` (stereo unspecified) [Arsenic oxide (3)], the cell viability is 0.971 (inactive).
`CCCCCN(C)CCC(O)(P(=O)([O-])O)P(=O)(O)O.[Na+]` [Ibandronate sodium]: the cell viability was 0.82 (inactive).
Consider `NCCC(O)(P(=O)([O-])O)P(=O)([O-])O.[Na+].[Na+]` [Pamidronate disodium salt], for which the cell viability is 1.02 (inactive).

Staying with this assay, now noted: 1 µM; 120 h; vemurafenib co-treatment 8 µM.
Turning to `O=[As]O[As]=O` (stereo unspecified) [Arsenic oxide (3)], the cell viability was 0.951 (inactive).
Same read-out and setting: under `CCCCCN(C)CCC(O)(P(=O)([O-])O)P(=O)(O)O.[Na+]` [Ibandronate sodium] stands 0.935 (inactive).
Consider `NCCC(O)(P(=O)([O-])O)P(=O)([O-])O.[Na+].[Na+]` [Pamidronate disodium salt], for which the cell viability was 0.981 (inactive).
